The results in this text go back to PubChem BioAssay AID2384 (Southern Research Specialized Biocontainment Screening …, 2010).

About 1,100 (48%) of roughly 2,300 compounds were called active. The rule behind the calls is not given here. The set was probably picked from earlier hits. Some of the results follow. Results with a measured potency or affinity are listed apart.

The nature of the test: inhibitors in S. typhi counter-screen strain, dose response, counter-screen for PhoP regulon inhibitor project, fluorescence, 4 h (AID 2384). The conditions noted are these: S. typhi GFP reporter counter-screen; series mostly up to 150 µM.
As usually defined, the inhibition is the share of the control response that was lost under treatment. Consider `COC(=O)C(NC(C)=O)(Nc1nc2c(s1)CCCC2)C(F)(F)F` (centres undefined), for which the inhibition result was “inactive”.

Take `CCOC(=O)CSc1nc(-c2ccccc2)nc2ccccc12`: the inhibition result is “inactive”.

For `Cc1[nH]c2ccccc2c1/C=C/c1nc2ccccc2c(=O)[nH]1`, the inhibition entry was “inactive”.

On to `COc1ccc(Nc2nnc(SCC3CCCO3)s2)cc1` (centres undefined), for which the inhibition entry is “inactive”.

Take `COc1ccc(CCn2c(=N)c(C(=O)NCC3CCCO3)cc3c(=O)n4ccccc4nc32)cc1` (centres undefined): the inhibition result is “inactive”.

With `COc1ccccc1Nc1nc(NCC2CCCO2)c2ccccc2n1` (centres undefined), the inhibition entry is “inactive”.

Regarding `O=S(=O)(c1ccccc1)c1nc(-c2cccs2)oc1NCC1CCCO1` (centres undefined), the inhibition result is “inactive”.

In the case of `COc1ccc(Cn2c(=N)c(C(=O)NCC3CCCO3)cc3c(=O)n4ccccc4nc32)cc1` (centres undefined), the inhibition result was “inactive”.

Take `c1ccc2oc(-c3csc(NCC4CCCO4)n3)cc2c1` (centres undefined): the inhibition entry is “inactive”.

Regarding `CC(=O)c1cccc(CN2CCN(C3CCCC3)C(CCO)C2)c1` (centres undefined), the inhibition result is “inactive”.

Regarding `CCCC1(c2ccccc2)NC(=O)N(CC(=O)Nc2ccccc2C(F)(F)F)C1=O` (centres undefined), the inhibition entry was “inactive”.

As to `O=C(NCC1CCCO1)c1cc2ccccc2oc1=O` (centres undefined), the inhibition entry is “inactive”.

Regarding `Cc1cccn2c(=O)c3cc(C(=O)NCC4CCCO4)c(=N)n(C4CCCC4)c3nc12` (centres undefined), the inhibition entry was “inactive”.

Regarding `Cc1oc2nc(SCCCC(=O)NCCCO)nc(N)c2c1C`, the inhibition result was “inactive”.

With `Cc1c(C(=O)O)c(-c2ccccc2)nn1-c1ccccc1`, the inhibition result is “inactive”.

In the case of `CCN(CC)C(=O)CNC(=O)Cc1ccc(Cl)cc1`, the inhibition result is “inactive”.

As for `O=C1c2ccccc2C(=O)N1CCCP(=O)(O)CCc1ccccc1`, the inhibition entry is “inactive”.

For the compound `COc1ccc(/C=N/NC(=O)c2ccc3c(c2)OCO3)cc1`, the inhibition entry is “inactive”.

`COc1ccc(N2CCN(C(CNC(=O)c3ccc4c(c3)OCO4)c3ccco3)CC2)cc1` (centres undefined): the inhibition result was “inactive”.

Regarding `O=C(N/N=C\c1ccc(F)cc1)c1ccc(F)cc1`, the inhibition result is “inactive”.

As for `CCCCN1/C(=C/c2cccc[n+]2C)Sc2cc(NC(C)=O)ccc21`, the inhibition result is “inactive”.

As to `O=C(CSc1nc2ccccc2o1)c1cc2ccccc2oc1=O`, the inhibition entry is “inactive”.

`CC(Sc1nc2ccccc2o1)C(=O)O` (centres undefined): the inhibition entry was “inactive”.

As to `Cc1c(CC(=O)N2CCC(C(N)=O)CC2)c(=O)oc2cc3c(cc12)CCC1(CCCCC1)O3`, the inhibition entry is “inactive”.

As to `O=C(/C=C/c1c(F)cccc1Cl)N1CCOCC1`, the inhibition result was “inactive”.

As to `Cc1cc(N/N=C/c2ccc(F)cc2)nc(NCc2ccccc2)n1`, the inhibition entry was “inactive”.

With `COc1ccc2nc(Nc3ccccc3)sc2c1`, the inhibition entry was “inactive”.

For `CC1CCN(C(=O)COc2ccc(Nc3ccccc3)cc2)CC1`, the inhibition entry was “inactive”.

For `O=C(Nc1ccc(N2CCOCC2)cc1)C1CCN(S(=O)(=O)c2ccccc2F)CC1`, the inhibition result is “inactive”.

As for `CCCCNC(=S)Nc1ccc([N+](=O)[O-])cc1`, the inhibition result was “inactive”.

In the case of `CCn1cc(C(=O)NCc2ccc3c(c2)OCO3)c(=O)c2cc(F)c(N3CCN(C(=O)c4ccco4)CC3)cc21`, the inhibition result is “inactive”.

On to `CCn1cc(C(=O)N[C@@H](C)C(=O)OC)c(=O)c2cc3c(cc21)OCO3`, for which the inhibition result is “inactive”.

As to `CCN(CC)S(=O)(=O)c1ccc2c(c1)c(C(=O)O)cn2C`, the inhibition result is “inactive”.

As for `O=C(c1cc2c(s1)-c1ccccc1OC2)N1CCc2ccccc2C1`, the inhibition entry was “inactive”.

In the case of `Nc1c(-c2ccccc2)sc2ccc3ccccc3[n+]12`, the inhibition result is “inactive”.

Regarding `CN(Cc1ccccc1)S(=O)(=O)c1csc(C(N)=O)c1`, the inhibition entry is “inactive”.

Turning to `Cc1ccc(C(C)C)c(OCCNC(=O)c2ccccc2O)c1`, the inhibition result was “inactive”.

Turning to `Cc1cccc(NC(=O)c2ccccc2Br)n1`, the inhibition result is “inactive”.

Regarding `CN1C(=O)c2ccc(NC(=O)C3CCCCC3)cc2C1=O`, the inhibition result is “inactive”.

`CC(=O)c1c(C)[nH]c(C(=O)OCC(=O)NCC(C)C)c1C`: the inhibition result is “inactive”.

Consider `O=C(NCCc1ccncc1)Nc1ccc(Cl)c(Cl)c1`, for which the inhibition entry was “inactive”.

On to `Cc1ccc(NC(=S)NCc2cccs2)cc1`, for which the inhibition result was “inactive”.

Take `O=C(O)CCSCc1ccccc1F`: the inhibition result was “inactive”.

For the compound `Cc1cc2cc(CNC(=O)C(C)Oc3ccccc3)ccc2n1C` (centres undefined), the inhibition result is “inactive”.

As for `COC(=O)c1cccc(C(=O)N2CCCC(CCC(=O)N(C)CCc3ccccn3)C2)c1` (centres undefined), the inhibition entry is “inactive”.

Turning to `COc1cccc(CNc2nn[nH]n2)c1OC`, the inhibition entry is “inactive”.

For `Fc1ccc(NC(=S)NCc2ccccc2Cl)cc1`, the inhibition entry was “inactive”.

Regarding `COc1ccccc1CNC(=O)COC(=O)CCC(=O)c1cccs1`, the inhibition entry is “inactive”.

Regarding `Cc1cc(=O)oc2cc(OCC(=O)NC3CCCC3)ccc12`, the inhibition result was “inactive”.

Regarding `COc1cccc(C(=O)Nc2cccc(SC)c2)c1`, the inhibition entry was “inactive”.

As to `CSc1cccc(NC(=O)/C=C/c2ccco2)c1`, the inhibition result was “inactive”.

Regarding `CC(C)CCNC(=O)c1cc2c(s1)-c1ccccc1S(=O)(=O)C2`, the inhibition entry was “inactive”.

In the case of `COC(=O)c1ccc(CSc2nc3ccccc3c(=O)n2-c2ccc(OC)c(OC)c2)o1`, the inhibition result is “inactive”.

For the compound `Cc1[nH]nc2c1C1(CCC3(CC1)OCCO3)C(C#N)=C(N)O2`, the inhibition entry was “inactive”.

On to `Cc1ccsc1/C=N\NC(=O)c1ccc2c(c1)OCO2`, for which the inhibition is 29.4% [at 18.8 µM] (inactive).

On to `Cc1ccc2cc(-c3noc(C4CCCO4)n3)c(=O)[nH]c2c1` (centres undefined), for which the inhibition result is “inactive”.

Consider `Cc1[nH]c(=O)[nH]c(=O)c1S(=O)(=O)N1CCCC(C(=O)NCc2ccc3c(c2)OCO3)C1` (centres undefined), for which the inhibition result was “inactive”.

For the compound `CCc1cccc2c(C=C(C#N)C#N)cn(CC(=O)N3CCCCCC3)c12`, the inhibition entry was “inactive”.

Consider `N#Cc1c(/N=C/c2cccs2)sc2c1CCCCC2`, for which the inhibition entry was “inactive”.

Consider `Cc1nc(NC2=NCN(CCCN3CCOCC3)CN2)nc2c(C)cccc12`, for which the inhibition entry is “inactive”.

Consider `COc1cccc(CNC(=O)C2CCN(S(=O)(=O)c3ccc(C)cc3)CC2)c1`, for which the inhibition result was “inactive”.

Turning to `COc1cccc(NC(=O)CN(C)C(C)C(=O)Nc2ccc(S(=O)(=O)N3CCOCC3)cc2)c1` (centres undefined), the inhibition result is “inactive”.

Take `Nc1nc(SCC(=O)Nc2ccc3c(c2)CCC3)n[nH]1`: the inhibition entry is “inactive”.

Regarding `CC(C)Cc1c(O)nc(SCC(=O)Nc2ccc3c(c2)CCC3)[nH]c1=O`, the inhibition result was “inactive”.

In the case of `CC(=O)c1ccc(NC(=S)NC(NC(=O)c2ccco2)C(Cl)(Cl)Cl)cc1` (centres undefined), the inhibition entry was “inactive”.

As for `Cc1nn(-c2nc3ccccc3[nH]2)c(N)c1-c1ccccc1`, the inhibition entry was “inactive”.

As for `CC(C)SCc1nc2ccccc2[nH]1`, the inhibition result is “inactive”.

With `N#CC(C(=O)C12CC3CC(CC(C3)C1)C2)c1nc2ccccc2[nH]1` (centres undefined), the inhibition result was “inactive”.

Regarding `COc1cccc(CNS(=O)(=O)c2ccc3c(c2)NC(=O)CS3)c1`, the inhibition entry was “inactive”.

As for `O=C(O)CC12CC3CC(C1)CC(n1ncc(NCC4CCCO4)c(Cl)c1=O)(C3)C2` (centres undefined), the inhibition result is “inactive”.

For `Cc1ccc(NC2=C(Cl)C(=O)OC2OC(=O)c2ccco2)c(C)c1` (centres undefined), the inhibition entry is “inactive”.

In the case of `O=C(NCc1nc2ccccc2[nH]1)c1ccc([N+](=O)[O-])cc1`, the inhibition entry is “inactive”.

`CN(C)C(CNc1ccc([N+](=O)[O-])cc1C#N)c1ccccc1` (centres undefined): the inhibition result is “inactive”.

Consider `COc1ccc(C2=NN3C(C2)c2ccccc2OC3c2cccs2)cc1` (centres undefined), for which the inhibition entry was “inactive”.

Regarding `CCS(=O)(=O)N1CCN(C2CCC(c3ccccc3)CC2)CC1` (centres undefined), the inhibition entry is “inactive”.

Consider `CNS(=O)(=O)c1cc(OC)ccc1OC`, for which the inhibition entry is “inactive”.

For `NC(=O)c1cc(C(=O)c2cccc(Cl)c2Cl)c[nH]1`, the inhibition entry was “inactive”.

With `CCOC(=O)COn1c(=O)c(-c2cccs2)[n+]([O-])c2ccccc21`, the inhibition entry was “inactive”.

Turning to `CCOc1ccc(N2C(=O)S/C(=C\c3ccc(O)c(OC)c3)C2=O)cc1`, the inhibition result was “inactive”.

In the case of `c1ccn(-c2ccc(-c3ccn[nH]3)cc2)c1`, the inhibition entry is “inactive”.

Consider `CC(=O)Nc1nc(C)c(-c2csc(Nc3ccc(O)cc3)n2)s1`, for which the inhibition entry was “inactive”.

As for `Cc1cc(NS(=O)(=O)c2ccc(Nc3nc(-c4sc(NC(=O)c5ccccc5)nc4C)cs3)cc2)no1`, the inhibition entry is “inactive”.

For the compound `CC(C)(C)n1nc2c(c1NC(=O)c1ccccc1)CS(=O)(=O)C2`, the inhibition result is “inactive”.

Regarding `Cc1cc(C)c[n+](CC(=O)c2ccc(NC(=O)c3ccccc3)cc2)c1`, the inhibition result was “inactive”.

Consider `Clc1ccc(Cn2cc(Br)cn2)cc1Cl`, for which the inhibition entry was “inactive”.

Regarding `COC(=O)Cn1c(=O)c(C)nc2ccccc21`, the inhibition entry is “inactive”.

As for `COCCn1nnnc1C(c1cccc(OC)c1OC)N1CCN(C2CCCCC2)CC1` (centres undefined), the inhibition result is “inactive”.

In the case of `COc1cc2[nH]c(=O)n(Cc3ccc(C(=O)N4CCC(N5CCCCC5)CC4)cc3)c(=O)c2cc1OC`, the inhibition result is “inactive”.

As to `O=C1c2cccnc2C(=O)N1c1ccccc1-c1ccccc1`, the inhibition entry was “inactive”.

Regarding `CC(C)(C)c1ccc(C(=O)NNC(=O)Cc2ccccc2)cc1`, the inhibition result was “inactive”.

With `O=C(c1cccs1)N1CCN(S(=O)(=O)c2ccccc2)CC1`, the inhibition entry is “inactive”.

On to `CC(C)(C)n1nc2c(c1NC(=O)c1cccs1)CS(=O)C2` (centres undefined), for which the inhibition entry was “inactive”.

Turning to `CCc1ccccc1NC(=S)N(Cc1cccc(C)c1)c1cccnc1`, the inhibition result was “inactive”.

Take `N#Cc1c(-c2ccccc2)ccn(Cc2cccc(Cl)c2)c1=O`: the inhibition entry was “inactive”.

On to `N=c1sc2c(n1Cc1ccccc1)CCCC2`, for which the inhibition result is “inactive”.

As for `Nc1nc2n(n1)C(c1ccco1)CC(c1ccc(Cl)c(Cl)c1)N2` (centres undefined), the inhibition result was “inactive”.

For `Cc1ccc2nc3c(c(N)c2c1)CCN3C`, the inhibition entry was “inactive”.

In the case of `O=C(CSc1nnnn1C1CCCCC1)N1CCCC1`, the inhibition entry is “inactive”.

Turning to `Cc1cc(C)nc(NS(=O)(=O)c2ccc(N3C(=O)C4CC=C(Cl)CC4C3=O)cc2)n1` (centres undefined), the inhibition entry was “inactive”.

Turning to `Cc1ccc(NC(=O)C(=O)NCc2ccncc2)cc1`, the inhibition entry is “inactive”.

As to `O=S(=O)(Nc1ncccn1)c1ccc(NC(=S)Nc2ccc(Cl)cc2)cc1`, the inhibition result is “inactive”.

For the compound `Fc1cccc(NC(=S)NCc2ccc(Cl)cc2)c1`, the inhibition result was “inactive”.

For the compound `COC(=O)Cc1ccc(NC(=S)NCc2ccc(Cl)cc2)cc1`, the inhibition result was “inactive”.

`CCOc1ccccc1NC(=O)Nc1ccncc1`: the inhibition entry is “inactive”.

In the case of `CCNC(=S)Nc1cccc(S(=O)(=O)Nc2ccccc2OC)c1`, the inhibition result is “inactive”.

With `Cc1ccc(S(=O)(=O)N(Cc2n[nH]c(=S)n2-c2ccccc2)c2ccccc2)cc1`, the inhibition result is “inactive”.

Turning to `CCN(C1CCCCC1)S(=O)(=O)c1ccc(OC)c(C)c1`, the inhibition entry is “inactive”.

For the compound `Cc1cnc(C(=O)Nc2nnc(C)s2)cn1`, the inhibition result is “inactive”.

On to `O=C(O)C1Cc2ccccc2CN1S(=O)(=O)c1ccc2ccccc2c1` (centres undefined), for which the inhibition entry was “inactive”.

Take `CN1CCCN(S(=O)(=O)c2ccc3c(c2)OCCO3)CC1`: the inhibition entry is “inactive”.

As to `O=S(=O)(Nc1cccc(-c2cn3c(n2)SCC3)c1)c1ccc(F)cc1F`, the inhibition entry is “inactive”.

For `COc1ccc(NC(=O)N(CCc2ccccc2)Cc2cc3c(C)cc(C)cc3[nH]c2=O)cc1`, the inhibition entry was “inactive”.

On to `CCC(CC)C(=O)NCCc1cc2ccc(C)cc2[nH]c1=O`, for which the inhibition result was “inactive”.

For `COc1ccc(Cl)cc1-c1n[nH]c(=S)o1`, the inhibition result was “inactive”.
